For 33 molecules, Potency and outcome results are on record in PubChem BioAssay (Tox21).

Test [1] in a line: qHTS assay to identify small molecule agonists of the peroxisome proliferator-activated receptor delta (PPARd) signaling pathway - cell viability counter screen (AID 743211). Further: nearly all actives have a fitted effect of over 55% in size. Further: potency means the concentration at half of the fitted maximal effect. Put shortly:
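Luminescent ATP viability assay (CellTiter-Glo, 30 min RT) in UAS-bla HEK293H cells carrying the PPAR delta reporter construct, 3000 cells/well, after a 17 h compound treatment at 37 C.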
In general terms: qHTS replaces the single test concentration by a dilution series.

Test [2] is described as follows: qHTS assay to identify small molecule antagonists of the peroxisome proliferator-activated receptor delta (PPARd) signaling pathway - cell viability counter screen (AID 743213). Further: nearly all actives have a fitted effect of over 50% in size. Further: potency means the concentration at half of the fitted maximal effect. Put shortly: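 PPARd-bla HEK293H cells (3000/well) got compound plus 300 nM L165041 agonist for 17 h at 37 C. Viability in the same wells came from CellTiter-Glo luminescence after 30 min at room temperature.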

Test [3] can be described thus: qHTS assay to identify small molecule agonists of the farnesoid-X-receptor (FXR) signaling pathway - cell viability counter screen (AID 743218). Further: nearly all actives have a fitted effect of over 45% in size. Put shortly: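 Viability counter screen in the same wells: CellTiter-Glo luminescence, 30 min room-temperature incubation, measured after the beta-lactamase read. Cells were GeneBLAzer FXR-UAS-bla HEK 293T, compound-treated 16 h at 37C.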

Test [4] is described as follows: qHTS assay to identify small molecule antagonists of the farnesoid-X-receptor (FXR) signaling pathway - cell viability counter screen (AID 743221; active means well fitted cell-killing curve with a large enough effect in the repeat runs, not every such curve was filed as active; further: nearly all actives have a fitted effect of over 50% in size; further: potency means the concentration at half of the fitted maximal effect). In a few lines:
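In GeneBLAzer FXR-UAS-bla HEK 293T cells stimulated with 50 uM chenodeoxycholic acid (final), compounds acted for 16 h at 37 C. Viability was assessed afterwards by CellTiter-Glo luminescence.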

In test [5] the target is Vitamin D3 receptor (Homo sapiens) (UniProt P11473). Put plainly: qHTS assay to identify small molecule antagonists of the vitamin D receptor (VDR) signaling pathway (AID 743223; active means well fitted inhibition curve with a large enough effect in the signal ratio in the repeat runs, not every such curve was filed as active; the % refers to the signal ratio). Put shortly: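 Agonist 1alpha,25-dihydroxyvitamin D3 (3 nM in well) was added with each compound to VDR-bla cells preincubated 4 h. Cells stood 16 h at 37C, then FRET substrate 2 h at room temperature; fluorescence intensity recorded.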

In test [6] the target is Peroxisome proliferator-activated receptor delta (Homo sapiens) (UniProt Q03181). As to the kind of experiment: qHTS assay to identify small molecule antagonists of the peroxisome proliferator-activated receptor delta (PPARd) signaling pathway (AID 743215; active means well fitted inhibition curve with a large enough effect in the signal ratio in the repeat runs, not every such curve was filed as active; the % refers to the signal ratio;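 further: cells stimulated with agonist L165041 at 300 nM final during compound exposure; series mostly up to about 62 µM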). Put shortly:
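Agonist L165041 (300 nM final) added with compound to PPARd-bla HEK293H UAS-bla reporter cells; 17 h incubation at 37 C. Read-out: LiveBLAzer FRET substrate, 2 h at room temperature, fluorescence intensity.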

In test [7] the target is Vitamin D3 receptor (Homo sapiens) (UniProt P11473). Put plainly: qHTS assay to identify small molecule agonists of the vitamin D receptor (VDR) signaling pathway (AID 743222; calls by dose curve). In a few lines: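 Agonist mode, beta-lactamase reporter: fluorescence from LiveBLAzer B/G FRET substrate (2 h, room temperature) read after 16 h compound treatment at 37 C of VDR-bla cells, which were pre-incubated 4 h after seeding.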

In test [8] the target is Bile acid receptor (Homo sapiens) (UniProt Q96RI1). As to the kind of experiment: qHTS assay to identify small molecule antagonists of the farnesoid-X-receptor (FXR) signaling pathway (AID 743217; active means well fitted inhibition curve with a large enough effect in the signal ratio in the repeat runs, not every such curve was filed as active; the % refers to the signal ratio). Put shortly: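 Antagonist mode: chenodeoxycholic acid at 50 uM final stimulates a UAS-driven beta-lactamase reporter in HEK 293T FXR-bla cells during 16 h, 37C compound exposure. Read-out is FRET substrate fluorescence after 2 h at room temperature.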

Test [9] shares this target. As to the kind of experiment: qHTS assay to identify small molecule agonists of the farnesoid-X-receptor (FXR) signaling pathway (AID 743220; active means well fitted activation curve with a large enough effect in the signal ratio in the repeat runs, not every such curve was filed as active; the % refers to the signal ratio). Put shortly:
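FXR-UAS-bla HEK 293T cells carrying a UAS-driven beta-lactamase reporter were plated for 5 h at 37C/5% CO2, then exposed to DMSO-dissolved Tox21 10K compounds for 16 h at 37C. A LiveBLAzer B/G FRET substrate was loaded for 2 h at room temperature before fluorescence reading.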

Test [10] has as its target Peroxisome proliferator-activated receptor delta (Homo sapiens) (UniProt Q03181). As to the kind of experiment: qHTS assay to identify small molecule agonists of the peroxisome proliferator-activated receptor delta (PPARd) signaling pathway (AID 743212; calls by dose curve;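 further: HEK293H cells with PPARd UAS beta-lactamase reporter GeneBLAzer system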). In a few lines:
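Beta-lactamase reporter readout: a ratiometric FRET signal from the LiveBLAzer substrate after 2 h at room temperature. Compound exposure at 37 °C in PPARδ-bla HEK293H cells driven by an upstream activator sequence.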

Results filed as inconclusive are left out. The source made the active and inactive calls. Unless noted, the call rests on the fitted dose curve; in most records, active means well fitted curve in the direction sought with a large enough effect in the repeat runs; inconclusive means weak or mixed curves; inactive means no such curve, though single readings can be large; an effect the other way counts as inactive or inconclusive.

Chain of Bile acid receptor (Homo sapiens) (Q96RI1 whole entry, looked up): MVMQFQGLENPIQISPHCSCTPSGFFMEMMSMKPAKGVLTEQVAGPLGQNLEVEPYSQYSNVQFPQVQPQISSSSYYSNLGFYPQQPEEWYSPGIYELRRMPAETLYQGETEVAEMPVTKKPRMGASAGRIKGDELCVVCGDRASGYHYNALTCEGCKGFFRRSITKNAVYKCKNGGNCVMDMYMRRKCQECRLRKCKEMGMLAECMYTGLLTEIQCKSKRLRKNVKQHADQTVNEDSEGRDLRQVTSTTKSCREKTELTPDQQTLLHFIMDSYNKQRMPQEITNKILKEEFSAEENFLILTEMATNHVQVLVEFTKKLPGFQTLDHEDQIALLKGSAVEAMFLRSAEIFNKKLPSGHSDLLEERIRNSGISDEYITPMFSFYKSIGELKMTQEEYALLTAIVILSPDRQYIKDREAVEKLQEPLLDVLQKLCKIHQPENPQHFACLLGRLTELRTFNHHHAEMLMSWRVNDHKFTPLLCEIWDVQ
Chain of Peroxisome proliferator-activated receptor delta (Homo sapiens) (Q03181 whole entry, looked up): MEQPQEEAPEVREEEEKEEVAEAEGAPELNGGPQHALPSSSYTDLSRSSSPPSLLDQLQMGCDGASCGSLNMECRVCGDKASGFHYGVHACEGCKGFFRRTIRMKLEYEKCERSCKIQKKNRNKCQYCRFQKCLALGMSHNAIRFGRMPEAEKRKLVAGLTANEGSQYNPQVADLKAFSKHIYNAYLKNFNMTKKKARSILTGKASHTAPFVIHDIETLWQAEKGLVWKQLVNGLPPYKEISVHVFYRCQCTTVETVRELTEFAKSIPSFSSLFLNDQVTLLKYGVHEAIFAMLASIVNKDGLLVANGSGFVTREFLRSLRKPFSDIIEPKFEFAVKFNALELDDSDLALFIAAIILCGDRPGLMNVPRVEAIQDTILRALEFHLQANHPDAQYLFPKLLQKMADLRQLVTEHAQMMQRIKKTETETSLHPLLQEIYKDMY
Chain of Vitamin D3 receptor (Homo sapiens) (P11473 whole entry, looked up): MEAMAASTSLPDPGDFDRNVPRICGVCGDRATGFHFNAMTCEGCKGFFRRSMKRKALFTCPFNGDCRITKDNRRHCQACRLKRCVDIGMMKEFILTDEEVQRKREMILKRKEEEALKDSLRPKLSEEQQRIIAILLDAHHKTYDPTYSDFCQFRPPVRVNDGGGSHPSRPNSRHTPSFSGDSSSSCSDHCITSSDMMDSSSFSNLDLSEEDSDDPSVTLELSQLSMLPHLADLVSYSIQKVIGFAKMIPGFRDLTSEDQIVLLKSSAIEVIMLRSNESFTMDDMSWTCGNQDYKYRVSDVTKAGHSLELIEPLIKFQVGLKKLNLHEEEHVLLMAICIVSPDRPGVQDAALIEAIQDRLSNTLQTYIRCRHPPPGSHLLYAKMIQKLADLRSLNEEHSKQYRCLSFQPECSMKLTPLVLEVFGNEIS

Turning to `CC(C)c1ccc2oc3nc(N)c(C(=O)O)cc3c(=O)c2c1`, the Potency result in [1], in test [2] and in test [4] was “inactive” each time. In addition, the molecule was called inactive in test [3] and in test [5].

As for `N[C@@H](CS)C(=O)O`, the Potency entry in test [1], in test [2] and in [4] was “inactive” throughout. The molecule was called inactive in [6], in test [3] and in [7].

Regarding `O=S(=O)(O)c1ccccc1O`, the Potency result in test [1], in test [2] and in [4] was “inactive” throughout. Also, the result in test [6] and in [3] was inactive.

With `Nc1ccn(C2CO[C@H](CO)O2)c(=O)n1` (some centres undefined), the Potency result in [1], in test [2] and in [4] was “inactive” each time. Also, the result in test [8], in test [3], in test [9], in [7] and in test [5] was inactive.

Regarding `c1ccc(CCCc2ccccn2)cc1`, the Potency entry in test [1], in test [2] and in test [4] was “inactive” throughout. Moreover, the molecule was classed as inactive in [8], in [3], in [9] and in test [7].

As for `Cc1ccc(N)cc1[N+](=O)[O-]`, the Potency entry in test [1], in [2] and in test [4] was “inactive” each time. The result in [6], in test [3], in test [7] and in [5] was inactive.

For `CCCCCCC(CCCCCCCCCCC(=O)OCC(COC(C)=O)OC(C)=O)OC(C)=O` (centres undefined), the Potency result in test [1], in [2] and in test [4] was “inactive” in each case. Further, the molecule was classed as inactive in test [6], in [9], in [7] and in test [5].

Regarding `CCCOCC(C)OCC(C)O` (centres undefined), the Potency result in test [1], in [2] and in [4] was “inactive” in each case. Besides, the molecule was classed as inactive in test [8], in test [3], in test [9], in [7] and in test [5].

Take `Cc1nc(-c2ccc(OCC(C)C)c(C#N)c2)sc1C(=O)O`: the Potency entry in test [1], in test [2] and in [4] was “inactive” each time. Also, the molecule was called inactive in [3].

`CCCCCCC(=O)OCC`: the Potency result in test [1], in test [2] and in test [4] was “inactive” each time. The outcome in test [6], in test [3], in test [7] and in test [5] was inactive.

`COc1cc(C(=O)N2CCOCC2)cc(OC)c1OC`: the Potency entry in test [1], in test [2] and in [4] was “inactive” in each case. For the same molecule, the call in [3], in [7] and in test [5] was inactive.

Take `CCCCc1ccc(N)cc1`: the Potency result in test [1] and in [2] was “inactive” each time. For the same molecule, the molecule was classed as inactive in test [3], in test [7] and in [5].

With `CCCCCC[C@@H](CCC)C(=O)O`, the Potency result in test [1], in test [2] and in [4] was “inactive” in each case. Moreover, the molecule was classed as inactive in test [7] and in [5].

For `CCCCCCCCCCC1CO1` (centres undefined), the Potency entry in test [1], in test [2] and in [4] was “inactive” in each case. Further, the outcome in [6], in [3] and in test [5] was inactive.

For the molecule `N#CCN(CC#N)CCN(CC#N)CC#N`, the Potency result in test [1], in test [2] and in test [4] was “inactive” throughout. The outcome in [6], in [7] and in test [5] was inactive.

Take `OC1OC[C@@H](O)[C@H](O)[C@H]1O` (some centres undefined): the Potency result in test [1], in [2] and in [4] was “inactive” each time.

As to `CCCCCN(CCCCC)C(=O)C(CCC(=O)O)NC(=O)c1ccc(Cl)c(Cl)c1` (centres undefined), the Potency result in test [1], in [2] and in test [4] was “inactive” each time. Also, the outcome in [6] and in test [3] was inactive.

For `CN(C)C(=O)C(CCN1CCC(O)(c2ccc(Cl)cc2)CC1)(c1ccccc1)c1ccccc1`, the Potency was 23.7 µM (active) in test [1], 11.9 µM (active) in test [2] and 29.8 µM (active) in test [4]. Also, the result in [9] and in [5] was inactive.

On to `NCCNC(=O)c1ccc(Cl)cn1`, for which the Potency entry in test [1], in test [2] and in test [4] was “inactive” throughout. In addition, the result in test [3], in [7] and in [5] was inactive.

For `C[C@H]1O[C@@H](n2cc(F)c(=O)[nH]c2=O)[C@H](O)[C@@H]1O`, the Potency result in [1], in test [2] and in [4] was “inactive” each time.

In the case of `CC(C)CCCC(C)CCCC(C)CCCCC(C)CCCC(C)CCCC(C)C` (centres undefined), the Potency entry in test [1], in [2] and in test [4] was “inactive” throughout. In addition, the molecule was called inactive in [6], in test [3], in [7] and in test [5].

As for `CO`, the Potency result in test [1], in [2] and in test [4] was “inactive” throughout. In test [7], the outcome was inactive.

For `CC(C=O)Cc1ccc(C(C)C)cc1` (centres undefined), the Potency entry in test [1], in [2] and in [4] was “inactive” in each case. The molecule was called inactive in test [6], in [7] and in test [5].

As for `C=C[Si](OC)(OC)OC`, the Potency result in test [1], in test [2] and in test [4] was “inactive” throughout. Moreover, the call in [6], in [3], in test [7] and in test [5] was inactive.

Consider `Cc1cc(C)c(NC(=O)CN(CC(=O)O)CC(=O)O)c(C)c1Br`, for which the Potency entry in test [1], in [2] and in test [4] was “inactive” each time. Further, the result in test [3] and in [7] was inactive.

In the case of `O=C(O)C1CCC1`, the Potency entry in test [1], in test [2] and in test [4] was “inactive” throughout. Moreover, the call in [6], in [3], in [7] and in test [5] was inactive.

With `CCCCC=O`, the Potency entry in test [1], in test [2] and in test [4] was “inactive” throughout. The molecule was called inactive in test [3], in test [9], in test [7] and in test [5].

For `CC1=CC(C)C(C=O)C(C)C1` (centres undefined), the Potency entry in test [1] and in [2] was “inactive” in each case. Also, the outcome in [8], in test [3], in test [9], in test [7] and in [5] was inactive.

As for `CCCCC1CCCCC(=O)O1` (centres undefined), the Potency result in test [1], in [2] and in [4] was “inactive” throughout. Besides, the molecule was classed as inactive in test [6], in [3], in test [7] and in test [5].

Consider `CC1=CC(=O)CCC1`, for which the Potency result in [1], in test [2] and in [4] was “inactive” in each case. Further, the call in [3] was inactive.

Turning to `O=C(O)c1ccc[n+]([O-])c1`, the outcome in [10], in test [6], in test [3], in test [7] and in [5] was inactive. Further, in [4], the Potency result was “inactive”.

For the molecule `O=c1[nH]c(=O)n([C@H]2O[C@H](CO)[C@@H](O)[C@@H]2O)cc1/C=C\Br`, the result in test [10] and in [6] was inactive. Besides, the Potency entry in [2] and in [4] was “inactive” each time.

Regarding `COCCOC(=O)CC#N`, the Potency result in test [2] and in test [4] was “inactive” each time. Moreover, the molecule was classed as inactive in test [6] and in [7].
